# Laboratory results taken from PubChem BioAssay (NCATS).
# Several values for one entry are separate records, joined by “and”; a condition that tells them apart may be missing. Identical values can stand only once. Inconclusive results are not listed. Where a call stands in place of a potency, no number is given. Activity calls are given as the source filed them. Calls follow the shape of the dose curve; as a rule, active = well fitted inhibition curve with a large enough effect in the repeat runs; inconclusive = weak or mixed curves; inactive = no such curve, though single readings can be large or run the other way.
# Biological target: Cytochrome P450 2C9 (Homo sapiens) (UniProt P11712)
# Experiment: Cytochrome P450 family 2 subfamily C member 9 (CYP2C9) small molecule antagonists: luciferase biochemical (cell-free) qHTS assay (AID 1645842); also: nearly all actives have a fitted effect of over 55% in size
# Conditions: P450-Glo CYP2C9 enzyme assay, luciferin luminescence; series mostly up to 57.4 µM
# Description: National Center for Advancing Translational Sciences [NCATS] Assay Overview: Cytochrome P450 (CYP) enzymes are membrane-bound hemeproteins that play a key role in metabolism of drugs and xenobiotics. Assaying the effect of chemicals on CYP isozymes is useful to minimize the adverse drug reactions and toxicities in drug development process. Chemical compounds were tested for their effect on CYP enzyme activities by using P450-Glo (TM) screening systems (Promega Corporation, Madison, WI). These systems provide a luminescent method containing proluciferin substrates and are converted to luciferin products by CYP isozymes. The luciferin products formed are detected with a luciferin detection reagent, and the amount of light produced is proportional to CYP activity. P450-Glo (TM) CYP2C9 screening system (Catalog. No. V9790) was used to detect the compounds that interfere in CYP2C9 activity.
# Assay Protocol Summary: Two ul of enzyme-substrate mix supplemented with 0.4% Bovine Serum Albumin was dispensed into medium binding white/solid 1536-well plates (Greiner Bio-One North America Inc., Monroe, NC) using a Flying Reagent Dispenser (FRD, Aurora Discovery, San Diego, CA). […] The assay plates were incubated at room temperature for 10 min. Then 2 ul of NADPH regeneration solution was added to each well of the assay plates using an FRD and incubated at 37C for 1 h. The reaction was stopped by adding 4 ul of detection reagent using an FRD and after 20 min incubation at room temperature, the luminescence signal was measured using a ViewLux plate reader (Perkin Elmer, Shelton, CT). Data were expressed as relative luminescence units.
# Potency is read from the fitted curve at half-maximal effect.
# Chain of Cytochrome P450 2C9 (Homo sapiens) (P11712 whole entry, looked up): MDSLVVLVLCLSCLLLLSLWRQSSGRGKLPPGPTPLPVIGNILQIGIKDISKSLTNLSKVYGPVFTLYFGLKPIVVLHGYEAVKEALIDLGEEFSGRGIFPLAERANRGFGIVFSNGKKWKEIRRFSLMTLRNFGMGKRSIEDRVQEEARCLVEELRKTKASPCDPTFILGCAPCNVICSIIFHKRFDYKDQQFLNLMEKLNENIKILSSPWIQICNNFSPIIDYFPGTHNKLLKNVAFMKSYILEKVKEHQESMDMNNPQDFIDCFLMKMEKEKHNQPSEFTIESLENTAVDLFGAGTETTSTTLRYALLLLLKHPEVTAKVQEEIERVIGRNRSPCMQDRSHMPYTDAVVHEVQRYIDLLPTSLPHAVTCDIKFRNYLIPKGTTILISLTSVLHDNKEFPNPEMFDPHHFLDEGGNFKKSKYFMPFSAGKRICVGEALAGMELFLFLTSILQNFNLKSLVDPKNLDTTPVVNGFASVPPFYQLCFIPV
row,Structure (SMILES),Potency
1,CCOC(=O)c1ccc(C#Cc2ccc3c(c2)C(C)(C)CCS3)nc1,inactive
2,CC(C)C[C@H](NC(=O)[C@H](CCc1ccccc1)NC(=O)CN1CCOCC1)C(=O)N[C@@H](Cc1ccccc1)C(=O)N[C@@H](CC(C)C)C(=O)[C@@]1(C)CO1,inactive
3,CN(C)CCc1c[nH]c2ccc(C[C@H]3COC(=O)N3)cc12,inactive
4,CC(C(=O)O)c1ccc2c(c1)CC(=O)c1ccccc1S2 (stereo not given),inactive
5,Cc1noc(NS(=O)(=O)c2ccc(N)cc2)c1C,inactive
6,O=S(=O)(c1cccc2cnccc12)N1CCCNCC1,inactive
7,CCCOc1ccc(C(=O)OCCN(CC)CC)cc1N,inactive
8,C[C@@H]1C[C@H]2[C@@H]3CCC4=CC(=O)C=C[C@]4(C)[C@@]3(Cl)[C@@H](O)C[C@]2(C)[C@@]1(OC(=O)c1ccco1)C(=O)CCl,4.36 µM (active)
9,Cc1cccc(N(C)C(=S)Oc2ccc3ccccc3c2)c1,11 µM (active)
10,Cn1c(=O)c2c(ncn2CC(O)CO)n(C)c1=O (stereo not given),inactive
11,COc1cc([C@@H]2c3cc4c(cc3[C@H](O)[C@H]3COC(=O)[C@H]23)OCO4)cc(OC)c1OC,1.55 µM (active)
12,CC1(C)[C@H](C(=O)O)N2C(=O)C[C@H]2S1(=O)=O,inactive
13,CC(=O)[C@H]1CC[C@H]2[C@@H]3CC=C4C[C@@H](O)CC[C@]4(C)[C@H]3CC[C@]12C,inactive
14,O[C@@H](CNC[C@H](O)[C@H]1CCc2cc(F)ccc2O1)[C@@H]1CCc2cc(F)ccc2O1,inactive
15,O=C(O)CSCC(=O)NC1CCSC1=O (stereo not given),inactive
16,CO[C@@H]1[C@@H](OC(N)=O)[C@@H](O)[C@H](Oc2ccc3c(O)c(NC(=O)c4ccc(O)c(CC=C(C)C)c4)c(=O)oc3c2C)OC1(C)C,3.09 µM (active)
17,COC(=O)Nc1nc2ccc(Sc3ccccc3)cc2[nH]1,inactive
18,C#CCN[C@@H]1CCc2ccccc21,inactive
19,CNC(=O)c1cc(Oc2ccc(NC(=O)Nc3ccc(Cl)c(C(F)(F)F)c3)cc2)ccn1,19.5 µM (active)
20,COc1cnc(NS(=O)(=O)c2ccc(N)cc2)nc1,inactive

row,Structure (SMILES),Potency
1,CCn1cc(C(=O)O)c(=O)c2cc(F)c(N3CCNCC3)cc21,inactive
2,Cc1ccnc2c1NC(=O)c1cccnc1N2C1CC1,inactive
3,O=C(NCC1CN(c2ccc(N3CCOCC3=O)cc2)C(=O)O1)c1ccc(Cl)s1 (stereo not given),8.71 µM (active) and 3.79 µM (active)
4,CN1CCN(c2c(F)cc3c(=O)c(C(=O)O)cn(CCF)c3c2F)CC1,inactive
5,NC1(c2ccc(-c3nc4ccn5c(=O)[nH]nc5c4cc3-c3ccccc3)cc2)CCC1,inactive
6,COc1ccc2cc3[n+](cc2c1OC)CCc1cc2c(cc1-3)OCO2,inactive
7,O=C(O)c1cc(=O)[nH]c(=O)[nH]1,inactive
8,CNCC[C@H](Oc1cccc2ccccc12)c1cccs1,inactive
9,CS(=O)(=O)c1ccc([C@@H](O)[C@@H](CO)NC(=O)C(Cl)Cl)cc1,inactive
10,COc1nc(N)nc2c1ncn2[C@@H]1O[C@H](CO)[C@@H](O)[C@@H]1O,inactive
11,CCCCc1oc2ccc(NS(C)(=O)=O)cc2c1C(=O)c1ccc(OCCCN(CCCC)CCCC)cc1,12.3 µM (active) and 12 µM (active)
12,CN1CCCC(n2nc(Cc3ccc(Cl)cc3)c3ccccc3c2=O)CC1 (stereo not given),inactive
13,COC(=O)Nc1nc2ccc(C(=O)c3ccccc3)cc2[nH]1,inactive
14,CCOC(=O)[C@H](CCc1ccccc1)N[C@H]1CS[C@H](c2cccs2)CN(CC(=O)O)C1=O,inactive
15,COc1c(N2CCNC(C)C2)c(F)cc2c(=O)c(C(=O)O)cn(C3CC3)c12 (stereo not given),inactive
16,Cc1nnc(NS(=O)(=O)c2ccc(N)cc2)s1,17.4 µM (active)
17,Cn1nnc2c(C(N)=O)ncn2c1=O,inactive
18,COc1cc2c(Nc3ccc(Br)cc3F)ncnc2cc1OCC1CCN(C)CC1,inactive
19,COc1ncnc(NS(=O)(=O)c2ccc(N)cc2)c1OC,inactive
20,CNNCc1ccc(C(=O)NC(C)C)cc1,inactive
